PubChem BioAssay AID1508600 (Functional Genomics Laboratory (NCATS/FGL), 2020)
About 3,700 (7%) of roughly 53,000 sequences were called active.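 How the source made its calls: active means gene knockdowns whose robust z-score for IL-1 alpha signal is at least 2 or at most -2, so actives lie on both sides; inactive means the rest.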 This excerpt belongs to a sample that is enriched for actives.

test: Components of the Cytosolic LPS Sensing Pathway: Gene Identification via Genome-wide siRNA Screen; conditions: RAW264.7 macrophages, IL-1a HTRF, actives lie on both sides, screened at 100 nM (by protocol), cells primed 5 h with Pam3CSK4 first;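 further: robust z of the log signal after scaling to non-targeting control siRNA wells of the plate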
Procedure, shortened: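 RAW264.7; siRNA 100 nM final, RNAiMAX, 48h 37 degrees C; Pam3CSK4 5 h; LipidA + TransIT-TKO 24 h; IL-1a HTRF; CellTiter-Glo viability; robust z vs negative-control median.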

z-score, inactive:
CCCAUCUCCUUAAAGUCAATT against Ripk3 1.32
GGUCAAGAGGGAAAACUUUTT against Ctps 0.0558
GCCCUCAGGUGGUUCUUAATT against Heatr3 0.443
GGAAAAUUCAUCCUUAGUATT against Wdr61 -0.086
CCUAAGCCCUCUAAGGCAATT against Pik3r2 -0.753
GGUAUUAGAAAUCCUGAUCTT against Pias2 -0.716
GGACUUAAGUACAAAGAUCTT against Sap18 1.46
UAUCGUCCACAACUACUCATT against Epn1 1.14
GGAGAGUAACAAUUAUGAATT against Pcdha9 0.983
GGAGAAAGGCAUCUUCAAATT against Spdef 0.0302
GCACUUUAAGAGACAAUGUTT against Gpr63 0.302
GCUGAUGGACAAAUUCCACTT against Rapgef1 0.505
GGAACAAAACAAAUAGCUATT against Vstm2a 1.79
GGAGAGUAUCAGCAAUGAATT against Impg2 1.02
CCGUACAUAUGGUGAUCCATT against Rtn1 -0.162
GCGGCUACUCAUAUAAGUCTT against Trappc8 -0.5
GGGAUGGCCAUAGAACAGATT against Echdc2 -0.211
CGUUUGUUACUCUUCAGCUTT against Olfr1461 -1.07
GGAGCUCCUACCAAGACUUTT against Klhl38 1.07
GCCUGUCCUGUGAUGACAUTT against Olfr406 -1.96
GGAGCGUAGAUAACUUAUCTT against Itprid2 -0.0474
GCAGAAAUACUGGCGAAUATT against Gm9725 0.607
CAUGAUAGCGAUAGCAAUCTT against Olfr507 0.0127
GGCAUUAUCUACAUGCACATT against Olfr1287 0.228
GCUCGUUCGCCUAGAAUUGTT against Mycbp 0.529
CCAGGUGAAUUAAUAGUCUTT against Stk4 0.93
GCUGAUGACCACUGAGUUUTT against Tsr2 1.34
GCUAAUCAACAAUGUCGCCTT against Atp5b 0.781
GGAAGAGAAGUUGUCCAAATT against Creld1 0.477
GGAGGAGUUUGACUUCGACTT against Alox12 -0.109
GGCUCAGAUCAGAACUACGTT against Inpp4a -0.129
GGAGAAUUACGGUGCCAACTT against Ncoa3 -0.354
GGAGCUCAAACAGGAGAACTT against Lhfpl4 0.383
GGACAUCCAACCGUACAUGTT against Ccnd2 0.247
CCUGAAUUAUGUGUAACUUTT against Ywhab -0.819
GGAGAGGAGUUCUUCAUUCTT against Adamts1 -1.38
GGUAUCAAAACAACAGUCCTT against Upk1b -0.709
GACAAGGUGCCAUACCAUUTT against Olfr351 -0.373
GGAGAUUGGAUCCCGAAACTT against Pxn -0.431
GCAUCAUUAAGUGCUACCGTT against Pcdhac2 -0.263
GAAAAAAUCUAUCUACCCUTT against Hoxb4 -0.219
CGCAGUUAUAUUCCACCACTT against Slain1 -0.317
GCCCUCUGUGAGUAGUAAUTT against Shroom3 0.603
CCUACUCGUAUAAUCUUCUTT against Ago3 0.496
CCUACGUGAUAUCCUUUUATT against Vrk1 0.0128
CCUUCAAUCUUUCUUUCUGTT against Olfr1465 -0.635
GCCUAAUCAUUCCCAGCAUTT against Oog2 0.211
CCUCUUAAACAUGUCCUAGTT against Atp6v0a2 -1.04
GCUGAUUUCUCAAACAUGATT against Serpinb10 -0.489
GCCAAGAAAAUCAAGUCUCTT against Pknox2 0.892
GGUCGUGAUAAACAUAUCATT against Cep85 -1.1
GGCACCUGUUAAAAAUGAATT against Prag1 -0.771
GCACACGUCCUAUAAAAAUTT against Rad54b 0.532
GGUUCUGACUUGAGAAAACTT against Clba1 1.41
GGGAUCCCGCAAAAUCAGATT against Osm 0.63
GCAUAAGCGAAGAAGAAGUTT against Clk2 0.0795
GGAAGACCUUGUGUUUGCATT against Mmp13 -0.692
GGCUGUGGAUCUUCUCUGUTT against Cnksr3 -1.05
GCAGUCAAUUCCCUUUUACTT against Ankmy1 -0.876
GGCUUUUAACACCUUCAUUTT against Clptm1l 0.495
GGUGUCAACUUUAUUCUUUTT against Rab1a 0.813
GGGUCUACAAUCACCAGACTT against Wnt10a 1.15
GGACUUCACAAUCUCUUUCTT against Hck -0.11
UCCCUAACGGCCCUUUUUATT against H4c14 -0.729
GCUUGUUAAAAUUGGAAAGTT against Kif11 -1.47
GGUGUGAUGGAGUUCUUAUTT against Ndufs1 -0.94
GGUUGACUGAAUGAUGGAATT against Tcl1b3 -0.724
GUGAUUGGGAACCUGUUUATT against Paqr6 -1.35
GGGUUUGCACUAGUUUAUUTT against Rap1a 0.632
GGGACAGUUUUCGGACUUCTT against S1pr4 -0.362
CGAUAUUUAUCAUGAGUGCTT against Nlrp9c -1.9
GGCUCAUCGAGAUUAACCCTT against Carns1 0.195
CCUCGUAUUUAUACUCAGUTT against Gpr18 0.3
GCCAGUGGUAUCUGGAAGUTT against Brca2 0.0865
GGGUACCUGUCCAAGGUCATT against Mfn2 0.849
GGUAGGAGGUAUUUCCCACTT against Shisa5 0.197
GGACUAAAUAGGUUUACCATT against Alx1 1.26
GGACUCAGAAGAAAUGGACTT against Osbpl6 0.109
GGCAGACCCAUAAUUAAUCTT against Arsk -0.567
GGAGUAGCUGUUCUAAUUGTT against Scamp5 -1.65
GCAAAGUGGAUAUAGUGUCTT against Gprin1 -0.217
GGGCUGUUCUACUUAGUUATT against N6amt1 0.573
GGUAGAAAAAACACAAACGTT against Ppp2r3c 1.43
GGCUCUCUGUCUGGAAAAGTT against Vcan -1.25
GCCAAGAAAGAUCAUUGACTT against Far2 -0.703
GGAAACCUGUUUGAUUUUGTT against Aasdhppt 0.798
GGGUCUCCGAAACUACUUATT against Tmem144 0.00626
GGUGUAGACUCCAACAUGUTT against Aarsd1 1.69
GGUUCUUGGGCACCAUUAUTT against Olfr786 0.742
GGAACACAUUGGGUAUGCCTT against Sac3d1 -0.575

z-score, active:
GGCACAGAGAUUGAAGAUCTT against Sry 2.04
GGCAGGUUUAACUUUAAUGTT against Cacna1e 3.59
GCUUCAUGAUGAAUCACCUTT against Otulinl -2.1
GCAUCGUCCUCCAAAGAUUTT against Sf3b1 -3.01
GGCUUUCAAGAGCAAUCCCTT against Man2b2 -2.21
GCUGGAAGCAUUUGUUUUUTT against Uap1 2.19
GGAUUGCAUCUUCCUCGAATT against Olfr816 -2.27
GCACUUUGGGUUUAAGUACTT against Ndrg4 3.7
GCACAAUUGGAAUUGUACATT against Ubqln2 -2.18
GGACUAAAUGGUCAAGAUUTT against Rbm8a -2.74
CGGUACAUCAUUGCUGUCATT against Slc17a8 -2.22
GGGAAAGAAUUGGAUUGAATT against N4bp2l1 -2.31
CGUUGUCAUUCACAAGUGATT against Tmprss11e 3.02
GGAUUCAGGGAACAGCAAUTT against Ntrk3 -3.08
GGACAGACUGAAUGAGCAGTT against Faf2 2.24
GGACCGCGUUCAAGAAGAATT against Cyp2c37 2.17
CCUUUCCUACUCUGUACCCTT against Abcg1 2.22
GGCCUCUAUCUUCCAACAATT against Tent4a -2.06
